In the library only some 2.9% were active in any assay of this set; here they are far more common.
POLK inh – inhibitors of human DNA polymerase kappa. Q9UBT6. purified Pol kappa, fluorescent DNA synthesis assay, 10 min. Potency, µM (highest dose often 107 µM), for the others: top-dose activity, negative = inhibition, most hits filed as inhibitors. 400,000 tested, 0.53% active; further: potency means the concentration at half of the fitted maximal effect; on the % scale 0 is the no-effect control and ±100 the full control effect
Target sequence (Q9UBT6 whole entry, looked up): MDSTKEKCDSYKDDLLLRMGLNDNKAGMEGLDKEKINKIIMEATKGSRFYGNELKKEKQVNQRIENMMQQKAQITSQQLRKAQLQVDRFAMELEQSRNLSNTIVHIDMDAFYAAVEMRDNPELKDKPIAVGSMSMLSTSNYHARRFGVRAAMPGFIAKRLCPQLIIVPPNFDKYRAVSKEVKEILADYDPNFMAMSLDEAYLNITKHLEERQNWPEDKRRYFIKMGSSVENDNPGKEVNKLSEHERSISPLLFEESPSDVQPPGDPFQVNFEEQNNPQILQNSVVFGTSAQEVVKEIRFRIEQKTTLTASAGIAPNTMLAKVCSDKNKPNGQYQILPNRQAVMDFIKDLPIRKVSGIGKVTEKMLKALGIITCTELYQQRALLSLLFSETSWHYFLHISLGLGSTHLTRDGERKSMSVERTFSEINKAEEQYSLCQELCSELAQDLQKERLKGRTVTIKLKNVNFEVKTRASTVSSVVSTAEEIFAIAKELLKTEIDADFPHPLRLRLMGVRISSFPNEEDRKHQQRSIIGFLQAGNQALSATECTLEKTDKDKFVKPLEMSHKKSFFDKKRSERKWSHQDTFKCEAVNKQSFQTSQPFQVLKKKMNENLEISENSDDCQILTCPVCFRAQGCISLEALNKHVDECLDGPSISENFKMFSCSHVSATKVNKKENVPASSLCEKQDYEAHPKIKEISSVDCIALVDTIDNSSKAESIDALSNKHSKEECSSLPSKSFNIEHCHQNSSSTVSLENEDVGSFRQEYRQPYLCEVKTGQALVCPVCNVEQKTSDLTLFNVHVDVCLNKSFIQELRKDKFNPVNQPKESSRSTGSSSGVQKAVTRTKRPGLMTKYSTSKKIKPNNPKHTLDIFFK
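Kinetic fluorescence screen: compound preincubated 15 min RT with 10 nM enzyme; 50 nM substrate (final) initiates; reads at 0/10 min.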
ALOX12 inh – blocks human arachidonate 12S-lipoxygenase; Potency, µM (doses to about 108 µM), for the others: at the highest dose activity change, negative = inhibition, usual class: inhibitors; 580,000 tested, 1.1% active; P18054; purified 12hLO, xylenol orange hydroperoxide absorbance; further: potency means the concentration at half of the fitted maximal effect; on the % scale 0 is the no-effect control and ±100 the full control effect
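Purified human 12hLO (150 nM final) in 25 mM Hepes, 0.01% Triton X-100, pH 7.0 was preincubated 15 min at room temperature with compound. Then 40 uM arachidonic acid was added, 30 min. Hydroperoxide was read by Fe-XO absorbance ratio 573/405 nm.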
POLB inh – DNA polymerase beta (human) inhibition | P06746 | Pol beta primer extension/strand displacement, fluorescence kinetic | Potency, µM (titrated, usually from 114 µM), for the others: at the highest dose activity change, negative = inhibition, most hits filed as inhibitors | 340,000 tested, 1.3% active | AID 485314; further: potency means the concentration at half of the fitted maximal effect; on the % scale 0 is the no-effect control and ±100 the full control effect
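Enzyme-only controls used 10 nM Pol beta; buffer lacking enzyme served as negative control. Compound preincubated 15 min, then 50 nM substrate added; 0 and 10 min reads at room temperature.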
POLH inh – inhibitors of human DNA polymerase eta. recombinant Pol eta, fluorescent DNA replication assay. 390,000 tested, 1.2% active. Potency, µM (titrated, usually from 114 µM), without a hit: at the highest dose activity change, negative = inhibition, usual class: inhibitors. Q9Y253; further: potency means the concentration at half of the fitted maximal effect; on the % scale 0 is the no-effect control and ±100 the full control effect
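Pol eta (10 nM) was preincubated with compounds for 15 min at room temperature, after which fluorescent replication substrate (50 nM final) was added to start the reaction. Fluorescence was read kinetically at 0 and 10 min.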
POLI inh – inhibitors of human DNA polymerase iota. Q9UNA4. Pol iota fluorescent replication assay, 10 min. Potency, µM (top dose mostly 115 µM), inactives show at the top dose activity, negative = inhibition, actives largely listed as inhibitors. 390,000 tested, 1% active. AID 588590; further: potency means the concentration at half of the fitted maximal effect
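Fluorescent replication assay read twice, at 0 min and 10 min after adding 50 nM (final) substrate. Enzyme (10 nM) and compounds were first incubated 15 min at room temperature; enzyme-free buffer wells were negative controls.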
PI5P4K alpha inh – PI5P4K alpha (human) kinase inhibition. PI5P4Kalpha enzyme, ADP-Glo luminescence, 60 min; active compounds read low. max response, %. 330,000 tested, 1.2% active. AID 652105; active means max response of -50% or lower; inconclusive means between -30% and -50%; inactive means -30% or higher; further: value at the top dose of about 77 µM; on the % scale 0 is the no-effect control and ±100 the full control effect
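Quantitative HTS of the MLSMR library against PI5P4Kalpha with substrate. ATP added last at 5 microM final; room temperature, 60 minutes. Remaining ATP depleted, ADP converted and read as luminescence.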
ADP-Glo interf – counter-screen for PI5P4K inhibitors: ADP-Glo detection interference, no enzyme | 1,100 tested, under 10 active | ADP-Glo detection counter-screen, luciferase luminescence, no enzyme | Potency, µM (series often up to 76.9 µM), without a hit: at the top dose activity change, negative = inhibition, hits mostly inhibitors | shares compounds with PI5P4K alpha inh
Starred values were filed as active, the others as inactive; ? = inconclusive; . = no result given; ! = not confirmed by another sample; [ ] = dose if it differs, or a comment. Unless noted, the call rests on the fitted dose curve; in most records, active means well fitted curve in the direction sought with a large enough effect; inconclusive means small, poorly fitted or top-dose-only effect, or another doubt; inactive means no such curve, though single readings can be large; an effect the other way counts as inactive or inconclusive.

SMILES | POLK inh | ALOX12 inh | POLB inh | POLH inh | POLI inh | PI5P4K alpha inh | ADP-Glo interf
c1csc(CNc2nc(NCC3CCCCC3)c3sccc3n2)c1 | . | ? | . | . | . | . | 2%
CC(NC(=O)c1ccc2c(c1)C(=O)c1ccccc1-2)C1CC2CCC1C2 (centres undefined) | . | 4% | . | . | . | . | .
Cc1ccc(CNc2ncnc3ccc(-c4ccc(CO)o4)cc23)o1 | . | ? | . | . | . | . | 5%
COc1ccc(Nc2ccccc2C(=O)O)cc1 | -18% | -7% | -1% | 3% | ? | -64* | 6%
CC(=O)c1ccc(OCc2c(-c3ccccc3)nnn2CC(=O)NS(=O)(=O)c2ccccc2C)cc1 | . | -3% | . | . | . | -51* | -4%
COc1ccccc1-c1c(-c2ccc(OCC(=O)NN)cc2O)n[nH]c1C(F)(F)F | -3% | -12% | 22% | -18% | 10% | 0 | .
COc1ccc(N2CSC3=C(C#N)C(c4cccc(OC)c4OC)CC(=O)N3C2)cc1 (centres undefined) | -10% | 11µM* | 1% | 8% | 57% | -51* | -14%
COc1ccc(N2CCN(C(=O)c3[nH]c(C(F)(F)F)nc3-c3ccccc3)CC2)cc1 | . | -17% | . | . | . | -4 | 2%
O=C(Nc1ccccn1)c1sc2cc([N+](=O)[O-])ccc2c1Cl | -17% | ? | 0% | 19% | -20% | -52* | -9%
COCCn1c(SCC(=O)Nc2cccc(S(N)(=O)=O)c2)nc2cc(Cl)ccc2c1=O | -5% | 2% | 58% | -1% | 51% | -63* | -3%
O=C(Nc1nc2ccc(F)cc2s1)c1ccc(CN2CCCCC2)cc1 | . | -53% | . | . | . | . | .
CNC(=O)c1nc(C)n(-c2ccc(Cl)cc2Cl)n1 | 0% | -10% | -17% | -3% | 61% | -93* | -7%
CC(C)C(=O)Nc1nnc(CCc2ccccc2)s1 | -20% | 0% | 1% | -6% | -2% | -51* | -3%
COc1cccc(CNC(=O)Cc2ccc(NC(=O)C3=C(C)OCCS3)cc2)c1 | ? | -11% | 22µM* | ? | ? | -53* | -2%
Oc1ccc2ccc(Cl)cc2c1 | -30% | ? | . | -9% | -18% | 6 | .
N#Cc1cc2c(N)c(C(=O)Nc3ccccc3)sc2nc1N | . | . | -26% | . | . | . | .
CCCn1c(C)cc(-c2csc(N)n2)c1C | -9% | 35µM* | -5% | -8% | ? | -58* | -8%
O=C(Nc1ccc2nc(-c3cccs3)c(-c3cccs3)nc2c1)N1CCCCC1 | -45% | . | . | . | 24% | . | .
O=C1COc2ccc(S(=O)(=O)NCCc3ccccc3)cc2N1 | -20% | 2% | 13% | -24% | ? | -51* | 2%
Oc1cc2c(cc1C(c1ccc(Cl)c(Cl)c1)N1CCCC1)OCO2 (centres undefined) | -8% | 4.5µM* | -8% | -24% | ? | -74* | 5%
COc1ccccc1NC(=O)Cc1nnc(SCC(=O)Nc2ccccc2F)n1C | 0% | 6% | 0% | -16% | 91% | -67* | -7%
COc1ccc(-c2ocnc2C(=O)Nc2ccc(C(C)C)cc2)cc1OC | . | -1% | . | . | . | . | .
CC(C)NC(=O)N1c2ccccc2Sc2ccccc21 | 1% | 6% | 1% | -19% | 184% | -60* | -1%
CCCn1cc2c3c(cccc31)CN(C(=O)c1cccc(F)c1)CC2 | . | 5% | . | . | . | . | .
Cc1oc2ccc(OCc3c(F)cccc3Cl)cc2c1C(=O)O | 12% | -3% | 12% | -1% | 0% | -55* | -2%
SMILES | POLK inh | ALOX12 inh | POLB inh | POLH inh | POLI inh | PI5P4K alpha inh | ADP-Glo interf
COc1ccc(CN2CCOc3nc(-c4cc5ccccc5o4)ncc3C2=O)cc1 | . | -5%[176 µM] | . | . | . | . | .
COCCn1nnnc1C(c1cc2cc(OC)c(OC)cc2[nH]c1=O)N1CCN(c2ccc(O)cc2)CC1 (centres undefined) | -27% | ? | -3% | -9% | 45µM* | -54* | -4%
COC(=O)c1c(C)nc2ccccc2c1C(=O)O | -4% | -5% | 23% | -8% | 20% | -5 | .
O=C(NC1CC1)c1cc(-c2ccccc2Cl)nc2ccccc12 | . | 14% | . | . | . | . | .
Fc1cc(F)cc(Cc2nc3nccc(-c4cccs4)n3n2)c1 | . | 19% | . | . | . | . | .
Cc1ccc(S(=O)(=O)N(C(=O)c2ccco2)c2cc3sc(=O)oc3c3ccccc23)cc1 | -15% | 28µM* | 6% | -11% | ? | -56* | -1%
CCc1nnc(NC(=O)c2cc(-c3ccc(C)o3)nc3ccccc23)s1 | -10% | 6.3µM* | . | -4% | 8% | -55* | 5%
Clc1ccc(-c2nnc(-c3ccco3)nc2N2CCCCC2)cc1 | -18% | ? | 40µM* | ? | -8% | -67* | -5%
O=C(O)c1ccc(-c2nnn(Cc3cccc(C(F)(F)F)c3)n2)cc1 | 5% | -14% | 1% | -1% | -12% | -52* | -3%
O=c1c2c([nH]c3ccccc13)CCCC2 | -2% | 3% | 28% | -10% | 5% | 0 | .
COCCn1c(=S)[nH]c2cc(C(=O)NCCc3ccccc3)ccc2c1=O | -3% | 2% | 1% | -10% | 45% | -58* | 1%
Cc1c(C(=O)N2CCN(C(=O)c3ccccc3)CC2)oc2ccc(F)cc12 | -23% | 0% | . | ? | -4% | -54* | 3%
O=C(NCCCN1CCOCC1)c1sc2cc([N+](=O)[O-])ccc2c1Cl | -1% | . | 89% | -14% | 59% | -68* | -1%
CC1(NC(=S)Nc2ccc3ccccc3c2)CCS(=O)(=O)C1 (centres undefined) | 2% | 16% | 15% | -18% | 43% | 6 | .
O=C(c1ccc(OCCN2CCCCC2)cc1)c1c(-c2ccc(O)cc2)sc2cc(O)ccc12 | -9%[60.1 µM] | 14µM*! | -8%[57.1 µM] | -17% | ? | -51*! | -5%
CC(C)(C)[C@H]1C=C(C(=O)N2CCOCC2)O[C@@H](OCc2ccc(CO)cc2)C1 | -1% | 13% | 45% | -2% | ? | 0 | 3%
CCc1ccccc1N1CSC2=C(C#N)C(c3ccccc3F)CC(=O)N2C1 (centres undefined) | -6% | 3.2µM* | -27% | -8% | -8% | -60* | -8%
CN(C)C(=O)c1ccc(NC(=O)COC(=O)C2=COCCO2)cc1 | -27% | 4% | . | 0% | ? | ? | 2%
Cc1ccccc1CNC(=O)c1ccc2nc([C@@H]3O[C@H](CO)[C@H](O)[C@H](O)[C@H]3O)[nH]c2c1 | . | -2% | . | . | . | -88* | 3%
CCC(=O)c1ccc(Oc2ccc(C(=O)c3ccc(C)cc3)cc2[N+](=O)[O-])cc1 | 0% | ? | 40% | -13% | 15% | 10 | .
O=C(CCC(=O)NNC(=O)COc1ccc(Br)cc1)NCc1ccccc1 | 2% | -5% | ? | -8% | 35% | 4 | .

Screening results from PubChem.
